Pf growth 96h: inhibits malaria parasite growth, 96 h. P. falciparum luciferase reporter growth, 96 h. Potency, µM (titrated, usually from 28.7 µM), for inactives: top-dose activity change, negative = inhibition, hits mostly inhibitors. 6.9% of 320,000 active. AID 504834; also: potency is read from the fitted curve at half-maximal effect; % is scaled to controls: 0 for no effect and ±100 for the full control effect
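96 h incubation, 37 C, 5% CO2, of luciferase-reporter P. falciparum-infected RBCs (2% hematocrit, 0.05% parasitemia final) with test compounds; endpoint luminescence.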
Shiga toxin inh: Shiga toxin inhibition. Vero cells, Shiga toxin protein synthesis inhibition reporter. inhibition, % at 38.7 µM. 9.2% of 290,000 active; in the data active = inhibition mostly above about 28%, no sharp cut-off; inactive = mostly below about 43%; also: 0% is about no effect
NS1 function inh: blocks influenza NS1 protein function | Potency, µM (titrated, usually from 46.1 µM), for inactives: at the top dose activity, positive = more growth | 0.4% of 270,000 active | AID 2326; calls by dose curve; also: potency is read from the fitted curve at half-maximal effect; actives are rising curves; nearly all actives have a fitted effect of over 50% in size
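OD600 was taken as the measure of yeast growth restored by compound in an NS1-expressing S. cerevisiae strain. Cells had been washed out of glucose medium and diluted 1:100 into galactose -URA medium, pH 6.0.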
Pf growth 48h: inhibits P. falciparum growth in the first generation, 48 h; Potency, µM (highest dose often 28.7 µM), without a hit: top-dose activity change, negative = inhibition, actives largely listed as inhibitors; AID 504832; P. falciparum luciferase growth in erythrocytes, 48 h; 5.9% of 310,000 active; also: potency is read from the fitted curve at half-maximal effect; % is scaled to controls: 0 for no effect and ±100 for the full control effect
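Read-out is firefly luciferase luminescence from an integrated reporter in P. falciparum, so falling signal marks reduced parasite growth. Infected erythrocytes were at 2% hematocrit and 0.1% parasitemia (final) in Albumax-supplemented RPMI 1640.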
SARS PLP yeast: blocks SARS-CoV papain-like protease in a yeast assay | Potency, µM (doses to about 32.9 µM), inactives show at the highest dose activity, positive = growth rescue, most hits filed as activators | S. cerevisiae expressing SARS-CoV PLpro, growth rescue | AID 485353 | 0.19% of 330,000 active; calls by dose curve; also: potency is read from the fitted curve at half-maximal effect; 0% is about no effect; nearly all actives have a fitted effect of over 55% in size
Cycloheximide cs: counter-screen for Shiga toxin inhibitors: cycloheximide protein synthesis inhibition. cell reporter, cycloheximide protein synthesis inhibition counterscreen. AID 2314. max response, %. 12% of 300,000 active; in the data active = max response mostly above about 13%, no sharp cut-off; inactive = mostly below about 14%; also: read at 38.3 µM for the half of the compounds with a filed dose; 0% is about no effect
An asterisk follows results filed as active; i = inactive; ? = inconclusive; · = not tested or not shown. A selection: hits, their analogues and other compounds. The true share with any hit is near 21%. Unless noted, calls follow the shape of the dose curve; as a rule, active = well fitted inhibition curve with a large enough effect; inconclusive = small, poorly fitted or top-dose-only effect, or another doubt; inactive = no such curve, though single readings can be large or run the other way.

SMILES | Pf growth 96h | Shiga toxin inh | NS1 function inh | Pf growth 48h | SARS PLP yeast | Cycloheximide cs
CCC(=O)Nc1ccc(NC(=O)c2ccc3ccccc3c2)cc1 | 128.5% | · | 7.8% | 86.0% | -2.8% | 9.5
O=C(COc1ccccc1)Nc1c2c(nn1-c1ccc(F)cc1)CS(=O)(=O)C2 | 52.6% | -14.2 | 7.2% | 18.8% | -2.7% | -3.0
Cc1cc(-c2cc(-c3ccccc3)on2)nc(NC2CCCC2)n1 | ? | 33.6* | -32.6% | ? | -16.1% | 21.3
CC(C)N(Cc1ccccc1)C(=O)COC(=O)c1cnc(Cl)c(Cl)c1 | · | · | · | · | -6.6% | ·
Cc1cc(C)cc(-n2c(C)cc(/C=N/NC(=O)c3cccc([N+](=O)[O-])c3C)c2C)c1 | 11.7µM* | -14.5 | 16.4% | · | 7.4% | 3.9
CCOC(=O)C1(CCCc2ccccc2)CCN(C(=O)c2cnn(CC)c2)CC1 | ? | -11.4 | 6.6% | 9.5% | 0.6% | -3.1
CC(C)CCNC(=O)c1ccc2c(c1)ncn2C1CCCCC1 | ? | 42.0* | -16.0% | ? | -2.7% | 19.2
CC(C)c1csc(CN2CCN(Cc3ccccc3)C(CCO)C2)n1 (configuration not stated) | ? | 2.6 | 2.5% | 2.8% | 1.2% | -1.4
COc1ccccc1NC(=O)c1csc2c1CCCC2 | 36.2% | 29.7 | -52.2% | -1.3% | -9.2% | 7.7
